According to the supplement of paper PMC9262897, “Low-cost anti-mycobacterial drug discovery using engineered E. coli” (Nature Communications, 2022):
Structures can show the parent of a compound that is named as a salt. ± gives the standard deviation of the averaged measurements.

tested on: E. coli TESEC Mtb DapB; assay: growth (OD600 after 10 h); higher = more growth (less inhibition); details: arabinose induction (level): High; compound 0.1 mM; raw OD600 reference: median of DMSO wells […], cell-free background 0.041
Protocol: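 TESEC E. coli strains in which the native enzyme is deleted and replaced by arabinose-inducible Mtb Asd, DapB, CysH or TrpD, each grown in its selective medium. Strains were screened against the Prestwick library at 0.1 mM and 1% DMSO in 384-well format at low and high arabinose induction. Growth is read as OD600 after 10 h in triplicate.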

Question: Which growth does the source give for `COc1ccc2c(c1)N(C[C@H](C)CN(C)C)c1ccccc1S2` [Methotrimeprazine maleat salt] here?
Answer: 0.1934 ± 0.0013

Question: With `CCN(CC)C(=O)C1(c2ccccc2)CC1CN` (stereo not given) [Milnacipran hydrochloride] as the compound, how does the growth read?
Answer: 0.203 ± 0.016

Question: `CC(=O)N[C@@H](CC(=O)N[C@@H](CCC(=O)O)C(=O)O)C(=O)O` [Spaglumic acid] was tested. Which growth did it give?
Answer: 0.211 ± 0.021

Question: How did the growth turn out when `CC[C@]12CCCN3CCc4c(n(c5ccccc45)[C@@](O)(C(=O)OC)C1)[C@@H]32` [Vincamine] was run?
Answer: 0.191 ± 0.015

Question: For `CCC[C@@H]1C[C@@H](C(=O)N[C@@H]([C@H]2O[C@H](SC)[C@H](O)[C@@H](O)[C@H]2O)[C@@H](C)O)N(C)C1` [Lincomycin hydrochloride], which growth is on record?
Answer: 0.172 ± 0.03

Question: With `CC(C)(C)NC(=O)[C@@H]1C[C@@H]2CCCC[C@@H]2CN1C[C@@H](O)[C@H](Cc1ccccc1)NC(=O)[C@H](CC(N)=O)NC(=O)c1ccc2ccccc2n1` [Saquinavir mesylate] as the compound, how does the growth read?
Answer: 0.05287 ± 0.00045

Question: How did the growth turn out when `CN1CCN(C(c2ccccc2)c2ccc(Cl)cc2)CC1` (stereo not given) [Chlorcyclizine hydrochloride] was run?
Answer: 0.205 ± 0.014

Question: For `CC(C)(C)CC(C)(C)c1ccc(OCCOCC[N+](C)(C)Cc2ccccc2)cc1` [Benzethonium chloride], which growth is on record?
Answer: 0.0485 ± 0.0028

Question: `OCCN1CCN(CCCN2c3ccccc3Sc3ccc(Cl)cc32)CC1` [Perphenazine] was tested. Which growth did it give?
Answer: 0.0511 ± 0.001

Question: `CC(NCCc1ccc(O)cc1)C(O)c1ccc(O)cc1` (stereo not given) [Ritodrine hydrochloride] was tested. Which growth did it give?
Answer: 0.179 ± 0.0043

Question: `CNCCCC12CCC(c3ccccc31)c1ccccc12` [Maprotiline hydrochloride] was tested. Which growth did it give?
Answer: 0.1849 ± 0.0011

Question: With `CC(=O)OCC(=O)[C@@]1(O)CC[C@H]2[C@@H]3CCC4=CC(=O)CC[C@]4(C)[C@H]3[C@@H](O)C[C@@]21C` [Cortisol acetate] as the compound, how does the growth read?
Answer: 0.213 ± 0.0036

Question: For `N=C(N)NC(=O)Cc1c(Cl)cccc1Cl` [Guanfacine hydrochloride], which growth is on record?
Answer: 0.19 ± 0.015

Question: With `Cc1cnc(C(=O)O)c[n+]1[O-]` [Acipimox] as the compound, how does the growth read?
Answer: 0.199 ± 0.013

Question: `Clc1ccc(COC(Cn2ccnc2)c2ccc(Cl)cc2Cl)cc1` (stereo not given) [Econazole nitrate] was tested. Which growth did it give?
Answer: 0.04893 ± 0.00047

Question: `COc1ccc(/C=C/C(=O)Nc2ccccc2C(=O)O)cc1OC` [Tranilast] was tested. Which growth did it give?
Answer: 0.204 ± 0.035

Question: With `CC(=O)OCC(=O)[C@@]12OC3(CCCC3)O[C@@H]1C[C@H]1[C@@H]3CCC4=CC(=O)C=C[C@]4(C)[C@@]3(F)[C@@H](O)C[C@@]12C` [Amcinonide] as the compound, how does the growth read?
Answer: 0.222 ± 0.043

Question: For `CN(C)CCOc1ccc(/C(=C(/CCCl)c2ccccc2)c2ccccc2)cc1` [Toremifene], which growth is on record?
Answer: 0.0495 ± 0.0014

Question: For `CC(=O)Nc1ccc(OCC(O)CNC(C)C)cc1` (stereo not given) [Practolol], which growth is on record?
Answer: 0.177 ± 0.0065

Question: `Cc1ccc(-c2ncc(Cl)cc2-c2ccc(S(C)(=O)=O)cc2)cn1` [Etoricoxib] was tested. Which growth did it give?
Answer: 0.204 ± 0.031

same assay, conditions: arabinose induction (level): Low; compound 0.1 mM; raw OD600 reference: median of DMSO wells 0.227, cell-free background 0.041

Question: With `COc1ccc2c(c1)N(C[C@H](C)CN(C)C)c1ccccc1S2` [Methotrimeprazine maleat salt] as the compound, how does the growth read?
Answer: 0.211 ± 0.012

Question: `CCN(CC)C(=O)C1(c2ccccc2)CC1CN` (stereo not given) [Milnacipran hydrochloride] was tested. Which growth did it give?
Answer: 0.259 ± 0.026

Question: `CC(=O)N[C@@H](CC(=O)N[C@@H](CCC(=O)O)C(=O)O)C(=O)O` [Spaglumic acid] was tested. Which growth did it give?
Answer: 0.216 ± 0.027

Question: Which growth does the source give for `CC[C@]12CCCN3CCc4c(n(c5ccccc45)[C@@](O)(C(=O)OC)C1)[C@@H]32` [Vincamine] here?
Answer: 0.266 ± 0.071

Question: With `CCC[C@@H]1C[C@@H](C(=O)N[C@@H]([C@H]2O[C@H](SC)[C@H](O)[C@@H](O)[C@H]2O)[C@@H](C)O)N(C)C1` [Lincomycin hydrochloride] as the compound, how does the growth read?
Answer: 0.179 ± 0.043

Question: Which growth does the source give for `CC(C)(C)NC(=O)[C@@H]1C[C@@H]2CCCC[C@@H]2CN1C[C@@H](O)[C@H](Cc1ccccc1)NC(=O)[C@H](CC(N)=O)NC(=O)c1ccc2ccccc2n1` [Saquinavir mesylate] here?
Answer: 0.0578 ± 0.0085

Question: How did the growth turn out when `CN1CCN(C(c2ccccc2)c2ccc(Cl)cc2)CC1` (stereo not given) [Chlorcyclizine hydrochloride] was run?
Answer: 0.261 ± 0.032

Question: With `CC(C)(C)CC(C)(C)c1ccc(OCCOCC[N+](C)(C)Cc2ccccc2)cc1` [Benzethonium chloride] as the compound, how does the growth read?
Answer: 0.0496 ± 0.0014

Question: How did the growth turn out when `OCCN1CCN(CCCN2c3ccccc3Sc3ccc(Cl)cc32)CC1` [Perphenazine] was run?
Answer: 0.0954 ± 0.078

Question: Which growth does the source give for `CC(NCCc1ccc(O)cc1)C(O)c1ccc(O)cc1` (stereo not given) [Ritodrine hydrochloride] here?
Answer: 0.185 ± 0.01

Question: How did the growth turn out when `CNCCCC12CCC(c3ccccc31)c1ccccc12` [Maprotiline hydrochloride] was run?
Answer: 0.211 ± 0.011

Question: With `CC(=O)OCC(=O)[C@@]1(O)CC[C@H]2[C@@H]3CCC4=CC(=O)CC[C@]4(C)[C@H]3[C@@H](O)C[C@@]21C` [Cortisol acetate] as the compound, how does the growth read?
Answer: 0.206 ± 0.011

Question: With `N=C(N)NC(=O)Cc1c(Cl)cccc1Cl` [Guanfacine hydrochloride] as the compound, how does the growth read?
Answer: 0.214 ± 0.026

Question: With `Cc1cnc(C(=O)O)c[n+]1[O-]` [Acipimox] as the compound, how does the growth read?
Answer: 0.217 ± 0.021

Question: `Clc1ccc(COC(Cn2ccnc2)c2ccc(Cl)cc2Cl)cc1` (stereo not given) [Econazole nitrate] was tested. Which growth did it give?
Answer: 0.0996 ± 0.064

Question: `COc1ccc(/C=C/C(=O)Nc2ccccc2C(=O)O)cc1OC` [Tranilast] was tested. Which growth did it give?
Answer: 0.178 ± 0.011

Question: With `CC(=O)OCC(=O)[C@@]12OC3(CCCC3)O[C@@H]1C[C@H]1[C@@H]3CCC4=CC(=O)C=C[C@]4(C)[C@@]3(F)[C@@H](O)C[C@@]12C` [Amcinonide] as the compound, how does the growth read?
Answer: 0.265 ± 0.025

Question: For `CN(C)CCOc1ccc(/C(=C(/CCCl)c2ccccc2)c2ccccc2)cc1` [Toremifene], which growth is on record?
Answer: 0.0508 ± 0.001

Question: `CC(=O)Nc1ccc(OCC(O)CNC(C)C)cc1` (stereo not given) [Practolol] was tested. Which growth did it give?
Answer: 0.22 ± 0.025

Question: `Cc1ccc(-c2ncc(Cl)cc2-c2ccc(S(C)(=O)=O)cc2)cn1` [Etoricoxib] was tested. Which growth did it give?
Answer: 0.261 ± 0.029
